Experimental data: PubChem BioAssay (NCI)
About 83,000 compounds went through this panel and 20% of them were active in at least one assay; those are over-represented in the sample as a whole.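 Assay: single dose, 48 h. Readout: percent growth (0 = no net growth; negative = cell death). Active: <10.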 Active and inactive are the calls of the source.

What was measured:
Assay in all cases: NCI-60 one-dose screen, 48 h (100 = growth as untreated, 0 = no growth, -100 = all killed)
Conditions in all cases: 10 µM
[1] = test system: NCI-H23 lung
[2] = test system: NCI-H226 lung
[3] = test system: NCI-H322M lung
[4] = test system: HOP-62 NSCLC
[5] = test system: NCI-H460 lung
[6] = test system: HOP-92 NSCLC
[7] = test system: NCI-H522 lung
[8] = test system: A549/ATCC NSCLC
[9] = test system: 786-0 renal
[10] = test system: DU-145 prostate
[11] = test system: K-562 leukemia
[12] = test system: MDA-MB-231 breast
[13] = test system: RXF 393 renal
[14] = test system: SF-268 CNS
[15] = test system: SF-295 CNS
[16] = test system: SF-539 CNS
[17] = test system: UACC-257 melanoma
[18] = test system: M14 melanoma
[19] = test system: COLO 205 colon
[20] = test system: MALME-3M melanoma

Measured: growth

O=C(O)c1ccccc1C(=O)c1cccc2c(F)cccc12
inactive: [1] 102% | [2] 97.4% | [3] 108% | [4] 105% | [5] 115% | [6] 83% | [7] 103% | [8] 96.9% | [9] 104% | [10] 112% | [11] 108% | [12] 99.2% | [13] 114% | [14] 111% | [15] 122% | [16] 104% | [17] 98.4% | [18] 103%

COc1cc(C(=O)n2nc(N)c3c(C)cc(C)nc32)cc(OC)c1OC
inactive: [1] 88.8% | [2] 92.1% | [3] 88.6% | [4] 79.3% | [5] 89.9% | [7] 41% | [8] 55.7% | [9] 90.4% | [19] 67.6% | [10] 93.3% | [11] 18.2% | [20] 89% | [12] 87.7% | [13] 83.2% | [14] 79.1% | [15] 75.9% | [16] 64.6% | [17] 90.9% | [18] 80.2%

CCCCOCC(=O)NC(NP(=O)(N(C)C)N(C)C)C(Cl)(Cl)Cl (stereo unspecified)
inactive: [1] 101% | [2] 109% | [3] 127% | [4] 81.2% | [5] 110% | [7] 107% | [8] 102% | [9] 92.5% | [19] 109% | [10] 139% | [11] 84.2% | [12] 121% | [13] 130% | [14] 122% | [15] 70% | [16] 114% | [17] 108% | [18] 94.3%

CN(C)Cc1cccs1
inactive: [1] 94% | [2] 93.9% | [3] 101% | [4] 69.1% | [5] 108% | [7] 94.2% | [8] 93.7% | [9] 103% | [19] 107% | [10] 111% | [11] 109% | [20] 96.7% | [12] 90.4% | [13] 99.3% | [14] 95.2% | [15] 100% | [16] 96.1% | [17] 96.9% | [18] 94.8%

COc1ccc(-c2ccccc2)cc1C(=O)c1ccc(-c2ccccc2)cc1
inactive: [1] 73.6% | [2] 88.2% | [3] 75.5% | [4] 70.4% | [5] 88.9% | [7] 42.7% | [8] 63.7% | [9] 77.4% | [19] 82.5% | [10] 94% | [11] 20.8% | [12] 96.8% | [13] 85.7% | [14] 88.5% | [15] 53.4% | [16] 88.4% | [17] 106% | [18] 52%

Cc1ccc(NS(=O)(=O)c2ccccc2)c(NS(=O)(=O)c2ccccc2)c1
inactive: [1] 87.1% | [2] 105% | [3] 109% | [4] 86.5% | [5] 102% | [7] 102% | [8] 103% | [9] 108% | [19] 97.5% | [10] 92.8% | [11] 108% | [12] 103% | [13] 130% | [14] 102% | [15] 104% | [16] 110% | [17] 107% | [18] 102%

Nc1nc(SCC#CCCl)c2[nH]cnc2n1
inactive: [1] 66.2% | [2] 65.1% | [3] 62.7% | [4] 94.2% | [5] 29% | [7] 20.1% | [8] 54.5% | [9] 41.5% | [19] 47.7% | [10] 56.5% | [11] 38.2% | [12] 65.6% | [13] 46.7% | [14] 52.8% | [15] 60.2% | [16] 50.4% | [17] 50% | [18] 54.2%

COc1ccc(C2=NNC(c3sc(Cl)nc3Cl)C2)cc1 (stereo unspecified)
active: [7] 9.05% | [11] 7.31%
inactive: [1] 93.7% | [2] 54.4% | [3] 90.3% | [4] 72.5% | [5] 103% | [8] 94.7% | [9] 99.2% | [19] 63.1% | [10] 86.6% | [20] 74.3% | [12] 67.3% | [13] 71.7% | [14] 73% | [15] 102% | [16] 110% | [17] 94% | [18] 59.7%

c1ccc(OCCC[P+](c2ccccc2)(c2ccccc2)c2ccccc2)cc1
active: [1] 1.67% | [7] -7.37% | [19] -35.6% | [11] 1.76% | [15] -30.7% | [17] -10.9%
inactive: [2] 47.4% | [3] 20.4% | [4] 22% | [5] 12.5% | [8] 25.6% | [9] 23.1% | [10] 21.4% | [20] 16.5% | [12] 11.9% | [13] 31.6% | [14] 18% | [16] 13.6% | [18] 14.1%

N#Cc1ncc(-c2cc(F)ccc2F)c(NC2CCCCCC2)n1
inactive: [1] 89.9% | [2] 92.6% | [3] 73.6% | [4] 65.9% | [5] 48.5% | [7] 68% | [8] 78% | [9] 97.6% | [19] 100% | [10] 97.8% | [11] 90.2% | [20] 114% | [12] 60.7% | [13] 82.8% | [14] 60% | [15] 69.1% | [16] 79.7% | [17] 81.8% | [18] 104%

N#Cc1ccc(-n2cnc(NC(=O)[C@H]3CCN(C#N)C3)c2)cc1
inactive: [1] 19.8% | [2] 26.4% | [3] 43.5% | [4] 23% | [5] 15.3% | [8] 23.8% | [9] 23.7% | [10] 29.7% | [11] 17.8% | [12] 14.8% | [14] 29.9% | [15] 42% | [17] 42.3% | [18] 29.1%
active: [7] -37.8% | [19] -55.3% | [20] -14.1% | [13] -54.8% | [16] -9.26%

Cc1ccc(-c2cc(-c3cccc(Nc4ccnc5cc(Cl)ccc45)c3)nc3nc(N)[nH]c(=O)c23)cc1
inactive: [1] 100% | [2] 96.6% | [3] 91.3% | [4] 113% | [5] 110% | [7] 21% | [8] 102% | [9] 94.9% | [19] 125% | [10] 105% | [11] 28.1% | [20] 108% | [12] 103% | [13] 90.9% | [14] 91.2% | [15] 102% | [16] 97.5% | [17] 102% | [18] 106%

COc1nc2c(c(=O)[nH]1)C(c1ccc(Oc3ccnc4cc(Cl)ccc34)c(OC)c1)C=C(c1cc(OC)c(OC)c(OC)c1)N2 (stereo unspecified)
inactive: [1] 95.3% | [2] 96.6% | [3] 95.2% | [4] 116% | [5] 102% | [7] 93.3% | [8] 101% | [9] 95% | [19] 102% | [10] 95.1% | [11] 87.8% | [20] 109% | [12] 80.8% | [13] 106% | [14] 103% | [15] 99.1% | [16] 108% | [17] 92.2% | [18] 98.8%

CCCCCc1cc[n+](CC(=O)c2ccc(Cl)cc2)cc1
inactive: [1] 81.5% | [2] 90.8% | [3] 85.3% | [4] 92.7% | [5] 98.5% | [7] 72.1% | [8] 91.3% | [9] 76.2% | [19] 80.5% | [10] 95.2% | [11] 90.7% | [20] 89.8% | [12] 76.6% | [13] 95.6% | [14] 84.7% | [15] 94% | [16] 93.9% | [17] 97.5% | [18] 85.9%

COc1ccc(C(=O)/C=C/c2cc(-c3ccc(OC)c(OC)c3)n[nH]2)cc1OC
inactive: [2] 58% | [15] 18% | [17] 11.7% | [18] 18.1%
active: [1] 8.17% | [3] -13.5% | [4] -33.5% | [5] -42.2% | [7] -89.4% | [8] -12.8% | [9] -64.2% | [19] -60.7% | [10] -25.8% | [11] 5.44% | [20] -47.5% | [12] -18.7% | [13] -79.3% | [14] -28% | [16] -99.3%

CCOC(=O)Cn1nnc(-c2ccc(OCc3ccccc3F)cc2)n1
inactive: [1] 89% | [2] 103% | [3] 98.7% | [4] 87.1% | [5] 102% | [7] 52.3% | [8] 90.8% | [9] 97.2% | [10] 103% | [11] 53% | [20] 36.9% | [12] 104% | [13] 79.9% | [14] 82.8% | [15] 91.7% | [16] 92.4% | [17] 87.5% | [18] 75.1%

CC(=O)Nc1nc(C)c(C(=O)N/N=C/c2cccn2C)s1
inactive: [1] 96% | [2] 90.7% | [3] 150% | [4] 109% | [5] 109% | [6] 56.1% | [7] 86% | [8] 104% | [9] 111% | [10] 106% | [11] 54.3% | [12] 102% | [13] 119% | [14] 95.9% | [15] 114% | [16] 103% | [17] 120% | [18] 115%
